Screening data from PubChem.
DRD3 agonist: qHTS of D3 Dopamine Receptor Agonist: qHTS; D(3) dopamine receptor (Homo sapiens), P35462; D3R DiscoveRx beta-arrestin cells, luminescence, 90 min; max activation, %; 410,000 tested, 0.58% active; AID 652048, 2013; in the data active = max activation above about 30%
Target sequence (P35462 whole entry, looked up): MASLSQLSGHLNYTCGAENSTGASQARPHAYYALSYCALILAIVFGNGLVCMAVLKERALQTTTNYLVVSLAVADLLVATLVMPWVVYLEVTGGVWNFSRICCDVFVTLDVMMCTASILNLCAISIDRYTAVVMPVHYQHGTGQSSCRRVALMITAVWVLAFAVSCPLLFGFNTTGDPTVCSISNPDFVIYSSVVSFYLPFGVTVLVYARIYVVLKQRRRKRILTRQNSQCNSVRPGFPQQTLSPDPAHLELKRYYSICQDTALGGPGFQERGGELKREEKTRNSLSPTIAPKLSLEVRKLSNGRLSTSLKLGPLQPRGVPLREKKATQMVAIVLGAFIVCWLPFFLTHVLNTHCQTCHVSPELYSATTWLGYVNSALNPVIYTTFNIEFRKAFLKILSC
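Cells at 1500/well, incubated overnight, then treated with pinned compounds (dopamine as control) for 90 min at 37 degrees C. DiscoveRx reagent added for 30 - 60 minutes at room temperature; luminescence read.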
D3 antag: qHTS of D3 Dopamine Receptor Antagonist: qHTS | D3R cells, DiscoveRx beta-arrestin luminescence, antagonist mode; hits give low values | AID 652054, 2013 | 360,000 tested, 2.5% active | max response, negative = inhibition, % | D(3) dopamine receptor (Homo sapiens), P35462; in the data active = max response below about -50%; inconclusive = no clear call, values can overlap the other calls
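Cells expressing the human receptor were seeded at 1500 cells/well, incubated overnight at 37 degrees C in 5% CO2, then exposed to library compounds with dopamine controls for 90 minutes at 37 degrees C before luminescent detection.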
TGFb SMAD3 inh: qHTS for Inhibitors of TGF-b. HepG2 CAGA-GFP TGF-b/SMAD3 reporter, GFP fluorescence, 18 h; TGF-beta stimulated, 500 pg/mL final. Potency, µM (doses to about 46.1 µM), usual class: inhibitors. 410,000 tested, 1.2% active; also: nearly all actives have a fitted effect of over 65% in size
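TGF-beta reporter screen: HEPG2 CAGA-GFP, 1% FBS, 500 pg/mL TGF-beta final, 18 h; per-cell GFP summed per well; curves fitted and categorized by class.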
HepG2 tox: qHTS for Inhibitors of TGF-b: Cytotox Counterscreen; HepG2 CAGA-GFP viability, ATP luminescence, 18 h; Potency, µM (top dose mostly 46.1 µM), hits mostly cytotoxic; 410,000 tested, 0.76% active
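HepG2 CAGA-GFP cells (1000/well, DMEM with 1% FBS) received compound, then TGF-beta at 500 pg/mL final, and were incubated 18 hours at 37 degrees C. Viability was read by CellTiter-Glo luminescence. Media-only wells were set as complete cell-killing and DMSO as no toxicity.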
S2 tox: Viability Counterscreen for Primary qHTS for Inhibitors of ATXN expression; 400,000 tested, 0.49% active; Potency, µM (series often up to 56.7 µM), actives largely listed as cytotoxic; AID 651635, 2014; S2 cells (HEK-293 line with an ATXN2-luciferase reporter) viability, CellTiter-Fluor protease fluorescence, 24 h; also: nearly all actives have a fitted effect of over 40% in size
ATXN2 expr inh: Primary qHTS for Inhibitors of ATXN expression. Potency, µM (doses to about 57 µM), usual class: inhibitors. 360,000 tested, 0.72% active. HEK-293 ATXN2-luciferase reporter, luminescence, 24 h; also: nearly all actives have a fitted effect of over 55% in size
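ATXN2-luciferase reporter cells (luciferase flanked by upstream and downstream ATXN2 gene portions) were treated 24 h at 37 °C with compounds at up to 57 uM. SteadyGlo luminescence gave expression; GF-AFC fluorescence gave viability.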
Numbers stand for hits; 0 = inactive; ? = inconclusive; - = no result given; ! = a repeat was not active; [ ] = dose if it differs, or a comment. Hits are enriched below; roughly 4.7% of the tested compounds scored in any of these assays. Unless noted, calls follow the shape of the dose curve; as a rule, active = well fitted curve in the direction sought with a large enough effect; inconclusive = small, poorly fitted or top-dose-only effect, or another doubt; inactive = no such curve, though single readings can be large; an effect the other way counts as inactive or inconclusive.

SMILES | DRD3 agonist | D3 antag | TGFb SMAD3 inh | HepG2 tox | S2 tox | ATXN2 expr inh
Cc1ccccc1Nc1cc(C(=O)NCCCN2CCN(c3cccc(Cl)c3)CC2)c2ccccc2n1 | 0 | - | 22µM | 0 | ? | ?
CN(C)c1ccc(C=c2c3cc([N+](=O)[O-])ccc3n3c2cc(-c2ccccc2)[n+]3C)cc1 | 0 | ? | ? | 0 | - | 28µM
COc1cc(/C=C(\C#N)C(N)=O)ccc1OS(=O)(=O)c1ccc(C)cc1 | 0 | 0 | 0 | 0 | 0 | 0
O=C(CN1C(=O)COc2ccc(S(=O)(=O)N3CCCCC3)cc21)NCCc1ccc(Cl)cc1 | 0 | - | ? | 0 | - | -
O=c1cc[nH]c(=S)[nH]1 | 0 | - | - | - | 0 | 0
O=C(NC1CCOC1=O)c1ccccc1 (stereo unspecified) | 0 | 0 | 0 | 0 | 0 | 0
CCN(CC)C(=O)C1CCCN(c2ccc([N+](=O)[O-])cc2/C=N/NC(=O)c2ccc([N+](=O)[O-])cc2)C1 (stereo unspecified) | 0 | -79 | 0 | 0 | 0 | 0
CN1CCN(c2ccc(-c3ccc4ccccc4n3)cc2)CC1 | 0 | 0 | 0 | 0 | - | 0.38µM
CCOC(=O)Cc1csc(NC(=O)c2csc3c2CCCC3)n1 | 0 | -63.4 | 0 | 0 | 0 | 0
O=C(N/N=C/c1cccc([N+](=O)[O-])c1O)c1cccs1 | 0 | 0 | ? | 0 | ? | ?
Cc1[nH]n(-c2ccc([N+](=O)[O-])cc2)c(=O)c1/C=N/N1CCOCC1 | 0 | 0 | 0 | 1.4µM | 0 | 0
CC(=O)c1cccc(NC(=O)c2sc(-n3nc(C)c(CCC(C)C)c3C)nc2C)c1 | 0 | - | 0 | 0 | 0 | 0
COc1ccc2c(c1)c(CC(=O)OCC(=O)O)c(C)n2C(=O)c1ccc(Cl)cc1 | 0 | -54 | 0 | 0 | 0 | 0
CCCn1c2ccccc2c2cnn(CC(=O)Nc3cc(C)c(Cl)cc3OC)c(=O)c21 | 0 | - | 0 | 0 | - | -
Oc1ccc(Nc2nc(-c3ccc(Cl)cc3)nc3ccccc23)cc1 | 0 | - | ? | 14µM | - | -
CCOC(=O)C1=CN(Cc2cccc(F)c2)S(=O)(=O)NC1c1ccc2ccccc2c1 (stereo unspecified) | 0 | -58.8 | 12.6µM | 0 | 0 | 0
COc1ccc2c(C(=O)CCl)c[nH]c2c1 | 0 | 0 | 14µM | 6.3µM | 0 | 0
O=Cc1cc(N=Nc2cccc(C(=O)O)c2)ccc1O | 0 | ? | 0 | 0 | 0 | 0
COc1ccc(C2CC(=O)Oc3c(C(CCN4CCCC(C)C4)c4cc(OC)c(OC)c(OC)c4)c(OC)cc(OC)c32)cc1 (stereo unspecified) | - | - | 0 | 0 | - | -
COc1cccc(C(=O)N2CCN(C(=O)c3cccc4ccccc34)CC2)c1OC | 0 | 0 | 0 | 0 | 0 | 0
CC(=C\c1ccccc1)/C=C1/SC(=S)N(CC(=O)O)C1=O | 0 | - | - | - | - | -
Cc1ccc([N+](=O)[O-])cc1S(=O)(=O)N1CCNCC1 | 0 | 0 | 0 | 0 | 0 | 0
OCCn1cc(-c2ccc3c(c2)CCC3=NO)c(-c2ccncc2)n1 | - | - | - | - | - | 0
Cc1c(C2=CCN(S(=O)(=O)c3cccc(Cl)c3)CC2)c2ccccc2n1CC(=O)N1CCCC1 | 0 | - | ? | 0 | - | -
Cc1ccc(N(NC(=O)C(O)(c2ccccc2)c2ccccc2)C(=O)CCl)cc1 | 0 | 0 | ? | 16µM | 18µM | 28µM
SMILES | DRD3 agonist | D3 antag | TGFb SMAD3 inh | HepG2 tox | S2 tox | ATXN2 expr inh
Cc1cc(-c2ccnc(-n3ncc(C(=O)NCCc4cccnc4)c3C)n2)c(C)s1 | - | - | - | - | 0 | -
CCC(c1nnnn1C(C)(C)C)N1CCN(c2cc(Cl)ccc2C)CC1 (stereo unspecified) | 0 | -56 | 0 | 0 | 0 | 0
Cc1nn(CC(=O)NCc2ccco2)c(=O)c2nn(-c3ccccc3)c(C)c12 | 0 | - | 0 | 0 | 0 | 0
COc1ccc(NC(=O)c2cc3c(-c4ccccc4F)nn(C)c3s2)c(OC)c1 | 41 | - | 0 | 0 | 0 | 0
CC1(Oc2ccc(Cl)cc2)CCN(Cc2ccc(OC(F)(F)F)cc2)C1 (stereo unspecified) | 0 | 0 | 0 | 0 | 0 | 0
CN[C@@H](C)[C@H]1[C@H](O)C[C@@]2(C)[C@@H]3CC[C@H]4C(C)(C)[C@@H](NC)CC[C@@]45C[C@@]35CC[C@]12C | - | - | - | - | - | 0
[2H]c1c([2H])c([2H])c(C(=O)c2sc(N3CCCCCC3)nc2-c2ccccc2)c([2H])c1[2H] | 0 | 0 | 14µM | 0 | 0 | 0
COc1c[nH]n(C2CCCCC2)c(=O)c1=O | 0 | ? | 0 | 0 | 22µM | 0
COc1cc(Cl)ccc1OC1(C)CCN(Cc2ccc3ccccc3c2)C1 (stereo unspecified) | 0 | -116 | ? | 0 | ? | 0
CC1=C(C(=O)Nc2ccccc2)C(c2ccc(C)cc2)N=C(Nc2nc3ccccc3o2)N1 (stereo unspecified) | 0 | 0 | ? | 11µM | ? | ?
COc1ccccc1-c1ccnc(-n2ncc(C(=O)N3CCCCC3c3cccnc3)c2C)n1 (stereo unspecified) | - | - | - | - | 0 | -
COc1ccc(OC)c(-n2nnc(-c3nc(-c4ccc5c(c4)OCO5)no3)c2C)c1 | 0 | - | - | 0 | - | -
O=c1[nH]c(CN2CCN(C/C=C/c3ccccc3)CC2)nc2ccccc12 | 0 | -76.9 | 0 | 0 | ? | 0
O=C(NCC(c1ccc(F)cc1)N1CCOCC1)c1nn(-c2ccccc2)c(=O)c2ccccc12 (stereo unspecified) | 0 | -83.4 | 0 | 0 | 0 | 0
Cc1nc(SCC(=O)Nc2cccc(Cl)c2)n[nH]1 | 0 | 0 | 0 | 0 | 0 | 0
Cc1cc(C)cc(N=Cc2ccc([N+](=O)[O-])s2)c1 | 0 | ? | 11µM | 0 | ? | ?
O=C(NC(=S)NNC(=O)c1ccccc1O)c1cccs1 | 37 | 0 | 0 | 0 | 0 | 0
Cc1ccc(C)c(CSc2cn(CCNC(=O)c3cccs3)c3ccccc23)c1 | 0 | - | ? | 0 | - | ?
CCN(CC)S(=O)(=O)c1ccc(NC(=O)c2ccc3c(=O)n4c(nc3c2)CCCCC4)cc1 | 0 | - | ? | 0 | - | 22µM
COc1c(Cl)cc(Cl)cc1/C=C/C(=O)c1ccc(NC(=O)c2cccs2)cc1 | 0 | 0 | ? | 0 | 16µM | 13µM
COc1ccccc1CCNC(=O)C1CCN(c2nnc(C)c3c(C)n(-c4ccc(C)cc4)nc23)CC1 | 0 | -70.2 | ? | 3.55µM! | ? | 0
Cc1cc(C)cc(NS(=O)(=O)c2ccc3c(c2)CCCN3C(=O)C2CCC2)c1 | 0 | - | ? | 0 | 25.1µM | ?
